Laboratory results reported in PubChem BioAssay.
Active and inactive are the calls of the source. Unless noted, the rule behind the calls is not given here.

Experiments:
[1] = anti-His antibody binders, primary screen, artefact control for SMM control protein annotation, biochemical, small-molecule microarray, 635 nm fluorescence (AID 1128); settings: anti-His Alexa647 antibody binding, higher = more signal;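 note: score merges feature fluorescence with signal-to-noise for each printed compound spot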
[2] = system: Human papillomavirus type 1a E7 protein (residues 1-88); experiment: HPV1a E7 small-molecule binders, primary screen, biochemical, small-molecule microarray, residues 1-88, 635 nm (AID 1129); settings: small-molecule microarray binding, fluorescence 635 nm; higher = more signal
[3] = target: Focal adhesion kinase 1 (Homo sapiens) (UniProt Q05397); experiment: small-molecule microarray binders of FAK, primary screen, biochemical, 635/667 nm fluorescence, BSA, DTT (AID 1130); settings: PTK2 binding, 635 nm fluorescence, higher = more signal;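 note: composite of spot emission at 667 nm and signal to noise over triplicate slides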
Chain of Focal adhesion kinase 1 (Homo sapiens) (Q05397 whole entry, looked up): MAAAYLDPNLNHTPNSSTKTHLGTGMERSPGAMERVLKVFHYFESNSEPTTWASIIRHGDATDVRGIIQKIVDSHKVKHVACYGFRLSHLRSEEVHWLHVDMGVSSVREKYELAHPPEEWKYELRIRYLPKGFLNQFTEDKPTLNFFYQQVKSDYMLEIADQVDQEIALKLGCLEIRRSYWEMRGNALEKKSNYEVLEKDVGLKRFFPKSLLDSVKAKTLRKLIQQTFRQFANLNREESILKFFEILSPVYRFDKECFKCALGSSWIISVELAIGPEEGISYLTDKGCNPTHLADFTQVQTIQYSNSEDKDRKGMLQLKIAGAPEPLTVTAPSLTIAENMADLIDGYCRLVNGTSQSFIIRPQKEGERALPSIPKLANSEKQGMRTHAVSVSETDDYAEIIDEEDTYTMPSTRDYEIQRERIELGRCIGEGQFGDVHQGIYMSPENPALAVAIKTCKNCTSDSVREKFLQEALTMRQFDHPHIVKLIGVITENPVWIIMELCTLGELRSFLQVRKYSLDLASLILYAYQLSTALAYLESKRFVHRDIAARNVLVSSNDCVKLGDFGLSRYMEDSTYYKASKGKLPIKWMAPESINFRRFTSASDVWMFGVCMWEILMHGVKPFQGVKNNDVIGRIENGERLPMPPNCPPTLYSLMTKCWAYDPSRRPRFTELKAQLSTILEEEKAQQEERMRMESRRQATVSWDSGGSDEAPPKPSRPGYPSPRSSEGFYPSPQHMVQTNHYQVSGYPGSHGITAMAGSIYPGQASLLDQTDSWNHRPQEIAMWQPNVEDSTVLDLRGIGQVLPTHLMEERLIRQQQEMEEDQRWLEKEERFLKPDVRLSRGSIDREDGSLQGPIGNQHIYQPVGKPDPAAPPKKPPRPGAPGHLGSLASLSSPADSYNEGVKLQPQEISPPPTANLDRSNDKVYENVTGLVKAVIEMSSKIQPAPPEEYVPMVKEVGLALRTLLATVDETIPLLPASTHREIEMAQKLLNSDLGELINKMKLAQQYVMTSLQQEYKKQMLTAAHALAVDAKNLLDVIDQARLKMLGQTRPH

[4] = system: Fibrinogen (Alexa647-labelled); experiment: fibrinogen binders on compound microarrays, profiling panel, artefact control for SMM control-protein annotation, biochemical, small-molecule microarray, 635/667 nm fluorescence (AID 1131); settings: fibrinogen-A647 binding fluorescence, higher = more signal;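 note: z-score merges 667 nm fluorescence with per-spot signal-to-noise over triplicate slides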
[5] = target: Follistatin (Homo sapiens) (UniProt P19883); experiment: follistatin binders on small-molecule microarrays, primary screen, biochemical, small-molecule microarray, 635/667 nm fluorescence (AID 1132); settings: FST binding, 635 nm fluorescence, higher = more signal
Chain of Follistatin (Homo sapiens) (P19883 whole entry, looked up): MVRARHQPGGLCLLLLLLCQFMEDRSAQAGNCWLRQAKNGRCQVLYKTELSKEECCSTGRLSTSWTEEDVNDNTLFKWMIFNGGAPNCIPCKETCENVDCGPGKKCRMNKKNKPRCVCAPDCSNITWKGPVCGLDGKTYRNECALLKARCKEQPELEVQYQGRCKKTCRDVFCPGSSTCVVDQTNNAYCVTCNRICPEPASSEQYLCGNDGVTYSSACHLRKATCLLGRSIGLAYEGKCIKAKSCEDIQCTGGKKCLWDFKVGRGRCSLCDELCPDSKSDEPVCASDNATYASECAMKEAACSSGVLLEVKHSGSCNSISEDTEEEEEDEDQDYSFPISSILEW

[6] = target: Fibroblast growth factor 2 (Homo sapiens) (UniProt P09038); experiment: FGF2 binders on small-molecule microarrays, primary screen, biochemical, small-molecule microarray, 635/667 nm fluorescence (AID 1133); settings: small-molecule microarray binding, FGF2, fluorescence 635/667; higher = more signal
Chain of Fibroblast growth factor 2 (Homo sapiens) (P09038 whole entry, looked up): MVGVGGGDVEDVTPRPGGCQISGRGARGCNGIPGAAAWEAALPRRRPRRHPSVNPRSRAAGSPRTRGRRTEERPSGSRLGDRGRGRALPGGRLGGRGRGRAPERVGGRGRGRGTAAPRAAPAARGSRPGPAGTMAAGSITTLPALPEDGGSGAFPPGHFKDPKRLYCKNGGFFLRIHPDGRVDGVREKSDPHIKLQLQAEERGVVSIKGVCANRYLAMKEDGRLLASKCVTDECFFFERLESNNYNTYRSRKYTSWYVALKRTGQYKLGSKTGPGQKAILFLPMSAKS

[7] = mitochondrial membrane potential change in A549 cells, profiling panel, cell-based, JC-1 fluorescence, basal, 24 h, 100 nL (AID 1138); settings: higher = more signal;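 note: A549 lung adenocarcinoma cells under basal conditions with no added stimulus; test concentration not given here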
Lefty1 = Lefty1 binders on small-molecule microarrays, primary screen, biochemical, small-molecule microarray, 635/667 nm fluorescence (AID 1139); settings: small-molecule microarray binding, fluorescence 635/667; higher = more signal
[8] = system: wheat germ agglutinin (Triticum aestivum), Alexa647-labelled; experiment: wheat germ agglutinin binders on compound microarrays, profiling panel, artefact control for SMM control-protein annotation, biochemical, small-molecule microarray, 635/667 nm fluorescence (AID 1140); settings: WGA-A647 binding, 635 nm fluorescence, higher = more signal;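 note: score merges 667 nm feature emission with signal to noise over triplicate slides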
[9] = target: Luciferin 4-monooxygenase (Photinus pyralis) (UniProt P08659); experiment: firefly luciferase enzyme inhibitors, primary screen, biochemical, luminescence, purified enzyme, 2006 set (AID 1141); settings: SteadyGlo luminescence, 30 min, higher = more signal, called active from +8 up or from −8 down;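 note: cell-free assay with purified firefly luciferase at 100 ng per well in PBS; test concentration not given here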
Chain of Luciferin 4-monooxygenase (Photinus pyralis) (P08659 whole entry, looked up): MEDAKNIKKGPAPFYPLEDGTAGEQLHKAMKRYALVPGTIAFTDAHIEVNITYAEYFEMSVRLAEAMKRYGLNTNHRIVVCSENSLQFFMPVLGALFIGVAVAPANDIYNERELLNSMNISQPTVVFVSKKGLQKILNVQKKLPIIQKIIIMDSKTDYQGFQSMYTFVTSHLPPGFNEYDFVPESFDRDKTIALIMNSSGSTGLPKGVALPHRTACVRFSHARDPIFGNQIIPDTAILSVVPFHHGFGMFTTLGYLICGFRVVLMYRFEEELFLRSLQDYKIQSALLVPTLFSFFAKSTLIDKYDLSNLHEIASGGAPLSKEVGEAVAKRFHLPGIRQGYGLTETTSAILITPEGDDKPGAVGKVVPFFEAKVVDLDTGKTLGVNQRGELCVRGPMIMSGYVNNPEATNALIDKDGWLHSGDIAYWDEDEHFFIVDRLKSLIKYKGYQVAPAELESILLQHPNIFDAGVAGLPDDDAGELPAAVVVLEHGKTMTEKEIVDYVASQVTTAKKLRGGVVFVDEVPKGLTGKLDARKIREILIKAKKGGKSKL

[10] = system: Wnt5a (protein binding on small-molecule microarray); experiment: Wnt5a binders on small-molecule microarray, primary screen, biophysical, 635/667 nm fluorescence (AID 1142); settings: 635 nm fluorescence, higher = more signal;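 note: fluorescence read at 667 nm with signal to noise per printed feature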
[11] = cell viability in Huh7 cells, primary screen, cytotoxicity control for HCV replication inhibitor project, CellTiter-Glo luminescence, basal, 48 h (AID 1143); settings: Huh7 HCV replicon, higher = more signal, called active from +8 up or from −8 down;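 note: Huh7 hepatoma cells carrying a hepatitis C replication reporter with no stimulus; test concentration not given here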
[12] = P. aeruginosa biofilm formation inhibitors, primary screen, PAO1 strain, BacTiter-Glo luminescence, LB-PBS (AID 1144); settings: 12 h, higher = more signal
[13] = CREB reporter modulators without forskolin, primary screen, cell-based, PC12, CRE-LacZ reporter, unstimulated (AID 1145); settings: no forskolin, luminescence, 4.5 h, higher = more signal, called active from +8 up or from −8 down
[14] = CREB reporter modulators under forskolin, primary screen, cell-based, PC12, CRE-LacZ reporter, forskolin-stimulated (AID 1146); settings: luminescence, 4.5 h, higher = more signal, called active from +8 up or from −8 down;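 note: PC12 cells with 6xCRE LacZ reporter stimulated by forskolin 10 µM; beta-galactosidase reporter signal reflecting CREB driven transcription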
[15] = target: Streptavidin (Streptomyces avidinii) (UniProt P22629); experiment: streptavidin binders on small-molecule microarray, primary screen, artefact control for SMM compound annotation, biophysical, 635/667 nm fluorescence (AID 1147); settings: streptavidin binding, higher = more signal;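 note: signal reflects streptavidin binding to arrayed compounds as a control protein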
Chain of Streptavidin (Streptomyces avidinii) (P22629 whole entry, looked up): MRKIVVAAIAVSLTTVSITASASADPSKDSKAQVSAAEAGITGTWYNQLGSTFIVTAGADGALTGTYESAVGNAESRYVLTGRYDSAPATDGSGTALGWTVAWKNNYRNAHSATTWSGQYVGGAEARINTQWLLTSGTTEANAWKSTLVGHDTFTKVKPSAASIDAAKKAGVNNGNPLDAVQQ

[16] = small-molecule binders of probe aInhba, primary screen, biochemical, small-molecule microarray, 635/667 nm fluorescence (AID 1148); settings: higher = more signal;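 note: score merges 667nm spot fluorescence with signal-to-noise for antibody binding to printed compounds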
Torsin-1A (Homo sapiens) [17] = target: Torsin-1A (Homo sapiens) (UniProt O14656); experiment: torsin A binders from cell lysate, primary screen, small-molecule microarray, wild-type, 635/667 nm (AID 1149); settings: COS7 hTOR1A-WT lysate, 635 nm fluorescence, higher = more signal
Chain of Torsin-1A (Homo sapiens) (O14656 whole entry, looked up): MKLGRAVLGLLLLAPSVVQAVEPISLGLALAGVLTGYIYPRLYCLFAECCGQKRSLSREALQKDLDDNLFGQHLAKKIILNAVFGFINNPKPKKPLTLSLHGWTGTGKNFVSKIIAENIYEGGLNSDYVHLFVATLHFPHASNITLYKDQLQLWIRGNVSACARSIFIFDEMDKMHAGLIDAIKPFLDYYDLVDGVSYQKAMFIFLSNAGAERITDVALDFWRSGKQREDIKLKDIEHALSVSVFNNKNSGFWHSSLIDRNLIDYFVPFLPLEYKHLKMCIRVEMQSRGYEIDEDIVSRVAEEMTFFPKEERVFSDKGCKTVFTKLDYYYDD

Torsin-1A (Homo sapiens) [18] = target: Torsin-1A (Homo sapiens) (UniProt O14656); experiment: small-molecule binders of mutant TOR1A in lysate, primary screen, cell lysate, small-molecule microarray, COS7 lysate, 635/667 nm fluorescence (AID 1150); settings: COS7 hTOR1A mutant lysate, 635 nm fluorescence, higher = more signal;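 note: score pools 667 nm emission and signal to noise measuring lysate protein binding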
[19] = system: Sonic hedgehog protein (Shh); experiment: small-molecule binders of Shh protein, primary screen, biochemical, small-molecule microarray, 635/667 nm fluorescence (AID 1151); settings: small-molecule microarray binding, 635 nm fluorescence; higher = more signal;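 note: Shh protein binding to compounds spotted on small-molecule microarray slides; score combines spot fluorescence intensity with signal-to-noise across triplicate slides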

| SMILES | composite z-score [1] | composite z-score [2] | composite z-score [3] | composite z-score [4] | composite z-score [5] | composite z-score [6] | z-score [7] | composite z-score (Lefty1) | composite z-score [8] | z-score [9] | composite z-score [10] | z-score [11] | z-score [12] | z-score [13] | z-score [14] | composite z-score [15] | composite z-score [16] | composite z-score (Torsin-1A (Homo sapiens) [17]) | composite z-score (Torsin-1A (Homo sapiens) [18]) | composite z-score [19] |
| --- | --- | --- | --- | --- | --- | --- | --- | --- | --- | --- | --- | --- | --- | --- | --- | --- | --- | --- | --- | --- |
| COc1cc(NN2C(C(O)c3ccccc3)C=CC3C(=O)N(c4ccccc4)C(=O)C32)cc(OC)c1OC (stereo not given) | 1.67 | 1.28 | 0.707 | 0.967 | 0.952 | 0.444 | 1.42 | 0.879 | 1.39 | -2.13 (inactive) | 0.421 | -3.47 (inactive) | -0.525 (inactive) | 0.433 (inactive) | -0.557 (inactive) | 0.148 | 0.0829 | 0.179 | 0.989 | 0.89 |
| Cc1ccc(S[C@]2(C(=O)NCC(F)(F)F)CC(=O)N(C3Cc4ccccc4C3)[C@@H]2c2ccc(CO)cc2I)cc1 | -1.2 | -0.38 | -0.493 | -0.161 | -1.14 | -1.01 | 0.496 | -1.36 | 0.0728 | -0.727 (inactive) | -0.465 | -1.42 (inactive) | -0.46 (inactive) | -0.231 (inactive) | 0.0489 (inactive) | -0.457 | -0.0471 | 0.108 | -0.248 | -0.703 |
| Cc1ccc(S(=O)(=O)N2CC(C(=O)O)=CCC2c2ccccc2)cc1 (stereo not given) | -0.67 | -0.2 | 0.223 | -0.275 | -1.22 | -1.14 | -1.33 | -0.946 | 0.0972 | 1.52 (inactive) | -0.0669 | 0.0982 (inactive) | -0.153 (inactive) | -0.266 (inactive) | 0.222 (inactive) | -0.134 | -0.128 | 1.08 | -0.307 | -0.861 |
| CC(=O)n1cc(C(O)C2C=CC3C(=O)N(c4ccccc4)C(=O)C3N2Nc2ccc(C#N)cc2)c2ccccc21 (stereo not given) | 1.56 | 1.26 | 0.519 | 0.893 | 0.12 | -0.856 | 0.0139 | -0.233 | 1.38 | -0.985 (inactive) | 0.523 | 0.853 (inactive) | -0.935 (inactive) | -0.512 (inactive) | 0.1 (inactive) | 0.846 | 0.11 | -0.467 | 0.522 | -0.38 |
| [N-]=[N+]=NCc1ccccc1C[C@]1(C(=O)NCc2ccccc2)COC(c2ccc(OCCCO)cc2)=N1 | 0.519 | 1.16 | 1.11 | 0.948 | 0.101 | 0.661 | -0.221 | -0.0991 | 0.762 | -0.169 (inactive) | -0.0113 | -5.27 (inactive) | 0.664 (inactive) | 1.72 (inactive) | 0.232 (inactive) | 0.469 | 0.0301 | -0.328 | 0.784 | -1.13 |
| [N-]=[N+]=Nc1ccccc1[C@H]1OC(c2ccc(OCCCO)cc2)=N[C@@]1(CCS(=O)(=O)c1ccccc1)C(=O)N1CCOCC1 | 2.83 | 1.26 | 1.32 | 1 | 1.3 | 1.73 | -0.218 | 0.225 | 1.47 | -15 (active) | 1.48 | -2.5 (inactive) | 0.385 (inactive) | 0.937 (inactive) | 0.28 (inactive) | 0.877 | 0.496 | 0.35 | 0.923 | 0.836 |
| NC(=O)[C@]1(Cc2ccccc2)N=C(c2ccc(OCCCO)cc2)O[C@@H]1c1ccccc1 | 1.15 | 1.12 | 0.246 | 0.977 | 0.368 | -0.555 | -1.04 | -0.524 | 1.05 | -0.354 (inactive) | 0.0788 | -2.3 (inactive) | -0.783 (inactive) | 5.59 (inactive) | 1.49 (inactive) | 0.452 | 0.0872 | -0.783 | -0.0179 | -0.955 |
| COCCOC(=O)N1C(=O)[C@@]2(c3cc(C#Cc4ccc(OC)cc4)ccc31)[C@H](C(N)=O)[C@H]1C(=O)O[C@H](c3ccccc3)[C@H](c3ccccc3)N1[C@@H]2c1ccc(O)cc1 | -0.994 | -0.923 | -0.582 | -1.48 | -0.694 | -2.13 | -0.335 | -2.08 | 0.17 | -0.245 (inactive) | 0.115 | -4.24 (inactive) | 0.0989 (inactive) | 0.0776 (inactive) | -0.844 (inactive) | -1.23 | 0.295 | -1.2 | -1.29 | -0.692 |
| O=C1O[C@H](c2ccccc2)[C@H](c2ccccc2)N2[C@H]1[C@@H](C(=O)N1CCCCCCC1)[C@]1(C(=O)Nc3ccc(C#CC4=CCCCC4)cc31)[C@H]2c1ccc(O)cc1 | 3.04 | 1.36 | 5.6 | 0.535 | 1.56 | 1.22 | -0.233 | 1.82 | 1.81 | 0.289 (inactive) | 2.45 | -5.14 (inactive) | -1.54 (inactive) | -1.43 (inactive) | -0.464 (inactive) | 4.23 | 1.98 | 3.97 | 3.82 | 2.29 |
| O=C1O[C@@H](c2ccccc2)[C@@H](c2ccccc2)N2[C@@H](c3ccc(O)cc3)[C@]3(C(=O)Nc4ccccc43)[C@@H](C(=O)NC[C@H](O)c3ccccc3)[C@H]12 | 2.07 | -0.366 | 0.0943 | -0.406 | 1.02 | 0.797 | 0.411 | 0.266 | 0.0576 | 0.807 (inactive) | 0.062 | -2.34 (inactive) | 0.184 (inactive) | 0.0921 (inactive) | 0.175 (inactive) | -0.26 | -0.176 | -1 | 0.371 | 0.142 |
